Sampled rows, rich in hits. Any-hit rate of the full collection: about 6.5%.
Vaccinia mCherry: qHTS for Stage-Specific Inhibitors of Vaccinia Orthopoxvirus: mCherry Reporter Primary qHTS. Vaccinia virus mCherry reporter infection, fluorescence. Potency, µM (top dose mostly 36.5 µM), hits mostly inhibitors. 0.63% of 310,000 active. AID 720579, 2013; calls by dose curve; tested in A549 cells; note: nearly all actives have a fitted effect of over 35% in size
Lassa entry inh: qHTS for Inhibitors of binding or entry into cells for Lassa Virus; AID 540256, 2011; 1.2% of 300,000 active; Potency, µM (top dose mostly 37.9 µM), usual class: inhibitors; Lassa virus pseudotype entry inhibition, cell reporter; calls by dose curve; tested in HEK293 cells; note: nearly all actives have a fitted effect of over 50% in size
Marburg entry inh: qHTS for inhibitors of binding or entry into cells for Marburg Virus | Marburg virus pseudotyped entry inhibition, cell reporter | Potency, µM (titrated, usually from 37.8 µM), most hits filed as inhibitors | 1.8% of 300,000 active | AID 540276, 2011; calls by dose curve; tested in HEK293 cells
VACV Venus inh: qHTS for Stage-Specific Inhibitors of Vaccinia Orthopoxvirus: Venus Reporter Primary qHTS | Vaccinia virus Venus reporter expression, fluorescence | Potency, µM (series often up to 36.5 µM), hits mostly inhibitors | 0.46% of 330,000 active; calls by dose curve; tested in A549 cells; note: nearly all actives have a fitted effect of over 30% in size
FMDV inh: High Throughput Screening for Foot and Mouth Disease Virus Antivirals. FMDV antiviral cell-based qHTS. Potency, µM (top dose mostly 57.9 µM), hits mostly inhibitors. 1.2% of 410,000 active; calls by dose curve; tested in HEK293T cells; note: read-out not given here; nearly all actives have a fitted effect of over 45% in size
HCMV antiviral: qHTS Assay for inhibitors of the human cytomegalovirus (HCMV) | HFF cells, HCMV-luciferase reporter, 72 h; hits give low values | activity change, negative = inhibition, % at 57.5 µM | 4.5% of 410,000 active | AID 1259415, 2018; in the data active = activity change below about -60%; inconclusive = no clear call, values can overlap the other calls; inactive = above about -39%
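HFF cells seeded 16 h at 37C, treated with compounds, infected with luciferase-reporter HCMV at MOI 1 PFU/cell; luciferase read at 72 h post infection, normalized to buffer-only and Salinomycin controls.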
Of the large screens only hits and unclear results are named; the others gave an inactive call.

Cc1[nH]c(=O)c(C(=O)/C=C/c2ccccc2F)c2c1CCCC2	Lassa entry inh 10µM, Marburg entry inh 12µM, FMDV inh 14µM, HCMV antiviral -102 (no result: Vaccinia mCherry, VACV Venus inh)
CCCNc1nc(Nc2ccc(C)cc2)nc(N2CCCC2)n1	Marburg entry inh 14.6µM (no result: Vaccinia mCherry, VACV Venus inh, HCMV antiviral)
Cc1cc(C)cc(-n2c3ccc(NC(=O)Cc4cccc5ccccc45)cc3c(=O)n2C)c1	HCMV antiviral -71 (no result: Lassa entry inh, Marburg entry inh)
CCOc1cccc(-c2c(C(=O)N/N=C/c3ccco3)nnn2-c2nonc2N)c1	none (no result: HCMV antiviral)
Cc1ccc(C(C(=O)NCC2CCCO2)N(C(=O)c2snc(C(N)=O)c2N)c2ccccc2F)o1 (centres undefined)	Marburg entry inh inconclusive, HCMV antiviral inconclusive
CC(C)(C)NC(=O)CN1CCN(C(=O)CCl)CC1	Vaccinia mCherry inconclusive, Lassa entry inh inconclusive, Marburg entry inh inconclusive, VACV Venus inh 2.51µM, FMDV inh inconclusive, HCMV antiviral -63.4
COc1ccccc1CNC(=O)C(Cc1c[nH]c2ccccc12)NC(=O)OCc1ccccc1 (centres undefined)	Lassa entry inh 4.5µM, Marburg entry inh inconclusive
NNC(=O)c1[nH]c2ccc(Br)cc2c1-c1ccccc1	Vaccinia mCherry inconclusive, Lassa entry inh inconclusive, Marburg entry inh inconclusive, VACV Venus inh inconclusive, HCMV antiviral -96.1
CCNC(=O)c1cc2c(=O)n3cccc(C)c3nc2n(CCc2ccccc2)c1=N	HCMV antiviral -102.9
COc1cccc(-c2cc(C(=O)Nc3c(C)n(C)n(-c4ccccc4)c3=O)no2)c1	Marburg entry inh inconclusive, HCMV antiviral -108
CCS(=O)(=O)N1CCc2cc(C(=O)NC(C)c3ccccc3)ccc21 (centres undefined)	none
Fc1ccc(C2=CCN(C(c3cccs3)c3nnnn3CCc3ccccc3)CC2)cc1 (centres undefined)	Vaccinia mCherry inconclusive, Lassa entry inh inconclusive, VACV Venus inh inconclusive, HCMV antiviral inconclusive
O=c1cc(CCl)nc(Cc2c(Cl)cccc2Cl)[nH]1	Vaccinia mCherry inconclusive, Lassa entry inh inconclusive, Marburg entry inh inconclusive, VACV Venus inh inconclusive, FMDV inh inconclusive, HCMV antiviral -93
Cc1ncc(CN2CCCC(C(=O)c3cccc(OC(C)C)c3)C2)s1 (centres undefined)	FMDV inh inconclusive, HCMV antiviral -69 (no result: Vaccinia mCherry, Lassa entry inh, Marburg entry inh, VACV Venus inh)
O=C(c1ccc(F)c(F)c1)N1CCOc2ccc(CN3CCN(CCO)CC3)cc2C1	none (no result: Lassa entry inh, Marburg entry inh, HCMV antiviral)
C/C=C(\C)C(=O)NCCN1Cc2ccccc2OC(c2ccccc2OC)C1 (centres undefined)	none (no result: Lassa entry inh, Marburg entry inh, HCMV antiviral)
COc1ccc(CNC(=O)c2ccccc2[N+](=O)[O-])cc1	Marburg entry inh inconclusive, HCMV antiviral -108.2 (no result: Vaccinia mCherry, VACV Venus inh)
COc1ccc(OC)c(C(C[N+](=O)[O-])c2c(C)cc3ccccn23)c1 (centres undefined)	Lassa entry inh inconclusive, Marburg entry inh inconclusive, FMDV inh 22µM
Cc1ccc(NC(=O)N(Cc2ccc3c(c2)OCO3)C2CCN(Cc3ccccc3)CC2)cc1Cl	Vaccinia mCherry inconclusive, Lassa entry inh 11µM, VACV Venus inh inconclusive, HCMV antiviral -71 (no result: Marburg entry inh)
C(=C1C=c2ccccc2=C1)c1ccc(N=Nc2ccc(C=C3C=c4ccccc4=C3)cc2)cc1	none (no result: Lassa entry inh, Marburg entry inh, FMDV inh, HCMV antiviral)
CCc1ccc(N2CC(C(=O)N3CCCC3)CC2=O)cc1 (centres undefined)	none
O=C(c1cccc(Cl)c1)N1CCC(N2CCC(C(=O)N3CCCC3)CC2)CC1	HCMV antiviral inconclusive (no result: Vaccinia mCherry, Lassa entry inh, Marburg entry inh, VACV Venus inh)
Cc1nc2cnc(Oc3cccc(Cl)c3)nc2n(Cc2ccc(F)cc2)c1=O	none (no result: Vaccinia mCherry, Lassa entry inh, Marburg entry inh, VACV Venus inh, HCMV antiviral)
O=C(NCc1ccco1)/C(=C/c1cccc(C(F)(F)F)c1)c1nc2ccccc2[nH]1	Lassa entry inh inconclusive, Marburg entry inh inconclusive, HCMV antiviral -100
Cc1ccc(NC(=O)c2ccco2)c(NC(=O)COc2ccccc2)c1	none
CCn1c2ccccc2c2cc(/C=N/NC(=O)c3ccccc3)ccc21	Lassa entry inh inconclusive, Marburg entry inh 11.6µM (no result: Vaccinia mCherry, VACV Venus inh)
O=C(NCc1ccccc1F)c1ccc2c(c1)OCO2	none (no result: Vaccinia mCherry, VACV Venus inh)
Cc1cc(=O)[nH]c(/N=C(\N)Nc2cccc3ccccc23)n1	Lassa entry inh inconclusive, Marburg entry inh inconclusive, VACV Venus inh inconclusive
CN(c1ncnc(N)c1[N+](=O)[O-])C1CCCCC1	HCMV antiviral -94.0 (no result: Vaccinia mCherry, Lassa entry inh, Marburg entry inh, VACV Venus inh)
COc1cccc(/C=N/NC(=O)CNC(=O)C(c2ccccc2)c2ccccc2)c1O	Vaccinia mCherry 3.5µM, Lassa entry inh 10µM, Marburg entry inh inconclusive, VACV Venus inh inconclusive
FC(F)(F)c1cccc(-n2cc(-c3ccccc3)c3c(N4CCCCC4)ncnc32)c1	FMDV inh inconclusive (no result: Marburg entry inh)
Cc1ccc(CNC(=O)Cn2cc(S(=O)(=O)Cc3cccc(Cl)c3)c3ccccc32)cc1	Vaccinia mCherry inconclusive (no result: Marburg entry inh)
Cc1nn(C)c(C)c1CNC(=O)c1cc2n(n1)C(C(F)(F)F)CC(c1cccs1)N2 (centres undefined)	HCMV antiviral -68.5 (no result: FMDV inh)
CCN(CC)Cc1c(O)ccc2occ(C(=O)c3ccc(OC)cc3)c12	Lassa entry inh inconclusive, Marburg entry inh inconclusive (no result: Vaccinia mCherry)
CCOc1cc2[nH]c(=S)n(Cc3ccc(C(=O)NCCN(CC)CC)cc3)c(=O)c2cc1OCC	Marburg entry inh 10µM
O=C(O)Cc1ccc2sc(-c3ccccc3)nc2c1	none
CC[C@@]1(C(=O)OC)N[C@H](CN(C)C(=O)Nc2ccc(F)cc2)[C@@H]2C(=O)N(C)C(=O)[C@@H]21	none (no result: Lassa entry inh, Marburg entry inh)
CC(=O)Nc1ccc2c(CSc3nnc(-c4cccnc4)n3-c3ccc(C)cc3C)cc(=O)oc2c1	Lassa entry inh inconclusive
CCCCNc1nc(N)nc(-c2cc(Cl)ccc2O)n1	Vaccinia mCherry inconclusive, Lassa entry inh inconclusive, Marburg entry inh inconclusive, VACV Venus inh 20µM
CC(=O)c1ccc(NC(=O)Cn2c(=O)c3cccn3c3ccccc32)cc1	Lassa entry inh 1.78µM, HCMV antiviral inconclusive (no result: Marburg entry inh)
Cc1ccc(CNC(=O)C2CC3Cn4c(nc5cc6ccccc6cc54)C3N2C)o1 (centres undefined)	HCMV antiviral -100.6 (no result: Lassa entry inh, Marburg entry inh)
CCOc1ccc(S(=O)(=O)NCc2ccc3c(c2)OCO3)cc1C(=O)O	none (no result: Vaccinia mCherry, Lassa entry inh, Marburg entry inh, VACV Venus inh)
CC(C)NS(=O)(=O)c1ccc(OCC(=O)N2CCN(Cc3ccc4c(c3)OCO4)CC2)c(Cl)c1	Vaccinia mCherry inconclusive, Lassa entry inh inconclusive, Marburg entry inh inconclusive, FMDV inh inconclusive, HCMV antiviral -68.3
Cc1ccc(-c2noc(CCCC(=O)NC3CCCCC3)n2)cc1	Marburg entry inh inconclusive, FMDV inh inconclusive, HCMV antiviral -77.0
CC1=CC[C@@H](COc2ccccc2)O[C@@]2(C1)C(=O)N(Cc1ccccc1C(F)(F)F)c1ccccc12	none (no result: Vaccinia mCherry, Lassa entry inh, VACV Venus inh, FMDV inh, HCMV antiviral)
COc1ccc(CCN(C)C(=O)c2cnn(-c3nccc(-c4ccc(C)o4)n3)c2C)cc1OC	none (no result: Lassa entry inh, Marburg entry inh, HCMV antiviral)
O=C(Cn1nc(Cc2ccncc2)c2ccccc2c1=O)Nc1cccc(C(F)(F)F)c1	Marburg entry inh inconclusive
O=C(/C=C/c1cccnc1)c1cccc(O)c1	Lassa entry inh inconclusive, Marburg entry inh inconclusive
CC(=O)c1ccc(C(=O)N(Cc2cccnc2)c2nc3c(C)c(C)ccc3s2)cc1	Lassa entry inh 13µM (no result: Marburg entry inh)
COc1cc(/C=C/C(=O)c2ccc3c(c2)OCCO3)cc(Br)c1OCC(=O)N(C)C	Vaccinia mCherry 2.8µM, Marburg entry inh inconclusive, VACV Venus inh inconclusive, FMDV inh 7.9µM, HCMV antiviral -97
COc1ccc(Oc2ccc3c(-c4ccccc4F)noc3n2)c(F)c1	none (no result: Vaccinia mCherry, Lassa entry inh, Marburg entry inh, VACV Venus inh, FMDV inh)
Cc1ccc2c(c1)c1c(c(=O)n(-c3ccccc3C)c(=O)n1Cc1cccc(F)c1)n2C	Vaccinia mCherry inconclusive, Lassa entry inh inconclusive (no result: Marburg entry inh)
